# Target: T1, ETS1 (UniProt P14921)
# T1 sequence: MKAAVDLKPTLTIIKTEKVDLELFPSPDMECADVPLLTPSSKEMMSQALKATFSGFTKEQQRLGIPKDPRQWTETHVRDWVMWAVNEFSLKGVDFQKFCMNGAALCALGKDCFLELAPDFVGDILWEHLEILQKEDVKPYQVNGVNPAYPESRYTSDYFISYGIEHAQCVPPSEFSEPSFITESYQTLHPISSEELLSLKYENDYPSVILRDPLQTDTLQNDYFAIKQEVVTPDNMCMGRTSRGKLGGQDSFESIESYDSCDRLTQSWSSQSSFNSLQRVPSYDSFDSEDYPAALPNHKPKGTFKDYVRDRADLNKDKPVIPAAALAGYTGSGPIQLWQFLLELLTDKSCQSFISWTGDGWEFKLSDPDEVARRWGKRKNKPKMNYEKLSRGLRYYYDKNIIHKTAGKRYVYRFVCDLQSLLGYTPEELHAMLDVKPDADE
# Test: ETS1 binding intensity (PBM fluorescence), ETS1 alone (arbitrary fluorescence units); higher = stronger binding
# Details: ETS1 concentration 1 nM; RUNX1 concentration 0 nM
# 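Wherever RUNX1 binding intensity (PBM fluorescence), RUNX1 alone is given: Full-length recombinant human RUNX1 bound to double-stranded 36-bp genomic probes on a high-density microarray, scored as Alexa488 fluorescence per spot via anti-RUNX1 antibody, median of four replicate spots.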
row,Sequence,ETS1 binding intensity
1,AGGCCTCGCTTCCTCTCCTGACCACACCCTGCAGCT,446
2,TCTTCTTCCTCCCCCACCCCAAAAGCCACAGGTGAC,492
3,ACTGCTTGATTTTCAGGAAGTGGTAAAGTGGCAGGT,3700
4,GTCCCACGCGACTTCCTGCGGGAAACATGGCGGCAT,1520
5,CATACAGGATGCTGGGGTATGTAAAACAAACCACGG,708
6,TTCAGGTGACTTCCGGCCGGACCGCTGAGGACGCGG,9020
7,TGGGAACTTCCTGTGGAGGAGTGCATTGTGGGACTT,851
8,CGGCAGGGAAGCAGGAAACCGCGAGTGGAGAAAGGG,1790
9,GATACCCAGCCAGCGGAAGTGCGGTTAACTGCCCGA,4460
10,GCAGTGCAGGAAGTGCTTTGTGTGGTACAATCCCAA,1920
11,AGACCCGGAAATGGTGGGTGTTTCTTGCAACCACGG,1810
12,CTTAGTGTTTGAGGATGTGGGTTTTACAATCAGATC,845
13,GCCGCCTCTTCCTGTGTTGCAAACCACAGGTCCACC,1250
14,CCAGCCCAGGAAACAAGGAACCCCAAAGCCACAGGA,392
15,TCTGTGAAAAAGGATGTGCGGTTATGGAGGAGAACT,970
16,AGGAGAACTTCCGCCCTTACTATATTACCGCCGGTA,1180
17,AAGGCGGTACTTCCTCCAGCATTTGCCGCAAGTTAT,417
18,GAGCATAGCCTAGCAGGATGTGGTTAAATACATTTG,3320
19,CTGCCGGAAGCTGCCCCTCCACCATTTTGTGGCCCG,1770
20,AGAGACAGCGGGCGGAAACCGCAGAAAAAGTTGAAA,1640

row,Sequence,ETS1 binding intensity
1,GGTTTCCGGGTGAAAAAAAAAAAAAAAACCACGCCA,461
2,CTGCGTTTCCTCTGAGTTTTGCATGTTGAGGTTGGA,462
3,GCAGAGAGGAAGTGTGGGGGTGGAGGAGGCCGCAGA,681
4,TCCTGGCAGAGACCGGAAGTGCGGTCCGCGGAGCGT,28200
5,CCCTTCGCTTCCGCTCCGCGTTCCCACAATGCAGTG,884
6,GATGCTTGTTCAGGATGCGGTTTCTTGCAGCAAGTT,674
7,TAAGGATGTGTGGCTTCCAGATCAAAAACCGCAAAA,516
8,GTCCTCCACTATTGTTTCCGGCCGCAGCAGAGGCGG,1870
9,GTGGGAGCGGAAGCCTGAGCGGCCTGCGGCCTCCGG,863
10,GCTCTGCAGGATGTGGCTGTGACCGCAGTGAGGAGC,1290
11,GGCCGGGGGCAGGAAGCTGCGGCGCTGGCTCCCCCC,2510
12,GCAGAAGGATTTCCTGTTTCAGGCAACCACAGCGAC,1630
13,CACTGCGGAAGCAGTGTAGAGAGGTGGTTATCAGTG,707
14,AGGGTTACAATTTCCGTAAACCACAGAAGCAGCAGA,550
15,ACACCCCAGGCAGGATGTGGTAGGGGTTGCCCCAGA,2740
16,GTGGTCTCTCCCGGAAAAACCACTTCCACCGAGAAC,932
17,GAAATCCATCACGGATGTGGGCTTTTTGCTCTCATT,1490
18,CGGGACCTGTTTCCTTGGGAACCACAAGATAAGACC,407
19,ATGTTAACATCCTGCCATGAAAACCGCAAGAAGGGC,680
20,GTTTTCAAGGCAGGAAGTGGCTGTGGTGGCACGGAG,13700

# Target: RUNX1 (UniProt Q01196)
# Sequence (Q01196 whole entry): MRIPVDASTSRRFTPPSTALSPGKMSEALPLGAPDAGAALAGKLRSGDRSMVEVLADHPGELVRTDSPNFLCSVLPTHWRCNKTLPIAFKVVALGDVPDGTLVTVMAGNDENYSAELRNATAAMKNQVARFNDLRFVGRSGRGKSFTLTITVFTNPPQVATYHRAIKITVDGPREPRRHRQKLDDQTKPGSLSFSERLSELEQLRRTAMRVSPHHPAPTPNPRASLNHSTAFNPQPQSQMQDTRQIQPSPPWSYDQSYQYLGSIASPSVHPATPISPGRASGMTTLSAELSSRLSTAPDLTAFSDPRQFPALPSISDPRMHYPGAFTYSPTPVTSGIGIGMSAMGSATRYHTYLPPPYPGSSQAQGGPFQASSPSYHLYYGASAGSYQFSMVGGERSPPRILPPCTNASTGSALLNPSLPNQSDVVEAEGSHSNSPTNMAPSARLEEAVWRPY
# Test: RUNX1 binding intensity (PBM fluorescence), RUNX1 alone (arbitrary fluorescence units); higher = stronger binding
# Details: RUNX1 concentration 2 nM; ETS1 concentration 0 nM
# Method: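 Cooperative gcPBM on 36-bp genomic probes with neighbouring ETS1 and RUNX1 sites. Recombinant human RUNX1 (2 nM) was incubated alone or with ETS1 (25 nM) and detected with anti-RUNX1 antibody plus Alexa488 secondary. Values are medians over 4 replicate spots; the RUNX1+ETS1 data were normalised to the RUNX1-only data. The probes sit in constant array flanks that are not printed.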
row,Sequence,RUNX1 binding intensity
1,AGGCCTCGCTTCCTCTCCTGACCACACCCTGCAGCT,1160
2,TCTTCTTCCTCCCCCACCCCAAAAGCCACAGGTGAC,1290
3,ACTGCTTGATTTTCAGGAAGTGGTAAAGTGGCAGGT,782
4,GTCCCACGCGACTTCCTGCGGGAAACATGGCGGCAT,771
5,CATACAGGATGCTGGGGTATGTAAAACAAACCACGG,775
6,TTCAGGTGACTTCCGGCCGGACCGCTGAGGACGCGG,684
7,TGGGAACTTCCTGTGGAGGAGTGCATTGTGGGACTT,686
8,CGGCAGGGAAGCAGGAAACCGCGAGTGGAGAAAGGG,1160
9,GATACCCAGCCAGCGGAAGTGCGGTTAACTGCCCGA,4990
10,GCAGTGCAGGAAGTGCTTTGTGTGGTACAATCCCAA,759
11,AGACCCGGAAATGGTGGGTGTTTCTTGCAACCACGG,668
12,CTTAGTGTTTGAGGATGTGGGTTTTACAATCAGATC,769
13,GCCGCCTCTTCCTGTGTTGCAAACCACAGGTCCACC,1570
14,CCAGCCCAGGAAACAAGGAACCCCAAAGCCACAGGA,828
15,TCTGTGAAAAAGGATGTGCGGTTATGGAGGAGAACT,1210
16,AGGAGAACTTCCGCCCTTACTATATTACCGCCGGTA,737
17,AAGGCGGTACTTCCTCCAGCATTTGCCGCAAGTTAT,768
18,GAGCATAGCCTAGCAGGATGTGGTTAAATACATTTG,747
19,CTGCCGGAAGCTGCCCCTCCACCATTTTGTGGCCCG,818
20,AGAGACAGCGGGCGGAAACCGCAGAAAAAGTTGAAA,8270

row,Sequence,RUNX1 binding intensity
1,GGTTTCCGGGTGAAAAAAAAAAAAAAAACCACGCCA,906
2,CTGCGTTTCCTCTGAGTTTTGCATGTTGAGGTTGGA,877
3,GCAGAGAGGAAGTGTGGGGGTGGAGGAGGCCGCAGA,828
4,TCCTGGCAGAGACCGGAAGTGCGGTCCGCGGAGCGT,739
5,CCCTTCGCTTCCGCTCCGCGTTCCCACAATGCAGTG,1600
6,GATGCTTGTTCAGGATGCGGTTTCTTGCAGCAAGTT,3420
7,TAAGGATGTGTGGCTTCCAGATCAAAAACCGCAAAA,7590
8,GTCCTCCACTATTGTTTCCGGCCGCAGCAGAGGCGG,1070
9,GTGGGAGCGGAAGCCTGAGCGGCCTGCGGCCTCCGG,692
10,GCTCTGCAGGATGTGGCTGTGACCGCAGTGAGGAGC,1520
11,GGCCGGGGGCAGGAAGCTGCGGCGCTGGCTCCCCCC,649
12,GCAGAAGGATTTCCTGTTTCAGGCAACCACAGCGAC,773
13,CACTGCGGAAGCAGTGTAGAGAGGTGGTTATCAGTG,784
14,AGGGTTACAATTTCCGTAAACCACAGAAGCAGCAGA,1450
15,ACACCCCAGGCAGGATGTGGTAGGGGTTGCCCCAGA,741
16,GTGGTCTCTCCCGGAAAAACCACTTCCACCGAGAAC,861
17,GAAATCCATCACGGATGTGGGCTTTTTGCTCTCATT,760
18,CGGGACCTGTTTCCTTGGGAACCACAAGATAAGACC,709
19,ATGTTAACATCCTGCCATGAAAACCGCAAGAAGGGC,19000
20,GTTTTCAAGGCAGGAAGTGGCTGTGGTGGCACGGAG,789

# From the supplement of paper PMC10681739
